Among the data in the supplement of paper PMC7411054 are phenotypically active values, retold here.

Where a name gives a salt, the structure may show the parent alone.

The test system of the first assay is HepG2-TUBA1B-RELA. Briefly: phenotypically active (imaging signature differs from DMSO and reproducible) at any of 0.3-9 uM (binary (1 = active, 0 = inactive)); higher = active. The settings on record: treatment time: 24 h. An outline of the steps: (§1)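 Live-cell features were measured per well and normalised to solvent control wells after fifteen gene-edited A549, HepG2 and WPMY1 reporter lines had been treated for 24 h at 0.3, 1, 3 or 9 µM in four wells each. A condition was deviating when ≥3 of 4 wells sat beyond the 95th percentile of control Euclidean distances. It was reproducible when the median replicate Pearson correlation exceeded the 95th percentile of non-replicates. Phenotypic activity demanded both.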
As for `CN1C(=O)CC(C)(c2ccccc2)C1=O` (stereo not drawn) [methsuximide], the phenotypically active is 0 (inactive).
Same read-out and setting: in the case of `O=C(NCCO)c1cc(C(=O)NCCO)cc(C(=O)NCCO)c1` it was 0 (inactive); in that of `CO[C@H]1C=CO[C@@]2(C)Oc3c(C)c(O)c4c(O)c(c5c(nc6cc(C)ccn65)c4c3C2=O)NC(=O)C(C)=CC=C[C@H](C)[C@H](O)[C@@H](C)[C@@H](O)[C@@H](C)[C@H](OC(C)=O)[C@@H]1C` [Rifaximin], 0 (inactive); in that of `N#Cc1ccc(C(c2ccc(C#N)cc2)n2cncn2)cc1` [Letrozole], 0 (inactive).
On the same count and under the same terms, the figure for `NC(=O)c1cccc(-c2cccc(OC(=O)NC3CCCCC3)c2)c1` is 0 (inactive); for `O=C(Nc1cccnc1)c1cc(-c2ccnc(F)c2)ccc1OCc1ccccc1` it is 0 (inactive).
On the same count and under the same terms, in the case of `O=C(O)CCCC[C@@H]1SC[C@@H]2NC(=O)N[C@@H]21` [Biotin] it was 0 (inactive).
Turning to `NS(=O)(=O)c1cc2c(cc1Cl)NC(C(Cl)Cl)NS2(=O)=O` (stereo not drawn) [trichlormethiazide], the phenotypically active is 0 (inactive).
`CCn1c(=O)c2cc(C(N)=O)c(N)nc2n(C2CC2)c1=O`: the phenotypically active is 0 (inactive).
Still for that read-out and setting: in the case of `CCCSc1nc2c(c(=O)n1-c1ccccc1)SCC2` it was 0 (inactive).
On to `COc1cc(C#N)ccc1S(=O)(=O)Nc1ccc2c(c1)cc(C)c(=O)n2C`, for which the phenotypically active was 0 (inactive).
Same read-out and setting: the figure for `CC(C)(C)NC[C@H](O)COc1nsnc1N1CCOCC1` [timolol] is 0 (inactive); for `CC[N+](CC)(CC)CCC(O)(c1ccccc1)C1CCCCC1` (stereo not drawn) [tridihexethyl] it is 0 (inactive); for `COC(=O)C1=CO[C@@H](O[C@@H]2O[C@H](CO)[C@@H](O)[C@H](O)[C@H]2O)[C@H]2[C@@H]1C(=O)C[C@@H]2C` [Verbenaline] it is 0 (inactive).
On the same count and under the same terms, in the case of `Nc1ncnc2c1ncn2[C@H]1O[C@@H](C(=O)N2CCN(CC(=O)Nc3cccc4c3CNC4=O)CC2)[C@H](O)[C@@H]1O` it was 0 (inactive).
Same read-out and setting: in the case of `COc1ccc2cc(CCC(C)=O)ccc2c1` [nabumetone] it was 0 (inactive); in that of `CC(C)c1ccc2oc3nc(N)c(C(=O)O)cc3c(=O)c2c1` [Amlexanox], 0 (inactive).
`O=C(/C=C/N1C[C@H]2C[C@@H]1CN2c1ccccn1)c1ccccc1O`: the phenotypically active was 0 (inactive).
On the same count and under the same terms, the figure for `C#CCN(C)Cc1ccccc1` [pargyline] is 0 (inactive); for `Cc1nc2c(O)cccc2c(=O)[nH]1` it is 0 (inactive); for `CC(C)Cn1c(=O)n(C)c(=O)c2[nH]cnc21` it is 0 (inactive).
Consider `COc1ccccc1OCC(O)CN1CCN(CC(=O)Nc2c(C)cccc2C)CC1` (stereo not drawn) [ranolazine], for which the phenotypically active is 0 (inactive).
On the same count and under the same terms, in the case of `COC(=O)c1c(C)cc(OC(=O)c2c(C)cc(O)c(C=O)c2O)c(C)c1O` [Atranorin] it was 0 (inactive).
Same read-out and setting: the figure for `CC(C)NCCCC1(C(N)=O)c2ccccc2-c2ccccc21` [indecainide] is 0 (inactive); for `O=C1c2ccccc2C(Cc2ccncc2)(Cc2ccncc2)c2ccccc21` it is 0 (inactive); for `CC1=NN(c2ccc(C(=O)O)cc2)C(=O)/C1=C\c1ccc(-c2cc(C)c(C)cc2[N+](=O)[O-])o1` it is 0 (inactive).
The same measure, in the same setting: the figure for `CCCC(=O)Nc1ncnc2c1ncn2[C@@H]1O[C@@H]2COP(=O)(O)O[C@H]2[C@H]1OC(=O)CCC` [Dibutyryl-cAMP, sodium salt] is 0 (inactive).
For `CCO[C@@H](Cc1ccc(OCCc2ccc(OS(C)(=O)=O)cc2)cc1)C(=O)O` [Tesaglitazar], the phenotypically active is 0 (inactive).
Still for that read-out and setting: the figure for `O=c1[nH]cnc2ccccc12` is 0 (inactive); for `S=P(N1CC1)(N1CC1)N1CC1` [thiotepa] it is 0 (inactive).
Still for that read-out and setting: the figure for `C[C@](N)(Cc1ccc(O)c(O)c1)C(=O)O` [methyldopa] is 0 (inactive); for `CC1CCC(C(C)C)C(O)C1` [L-menthol] it is 0 (inactive).
With `CCCCC1=NC2(CCCC2)C(=O)N1Cc1ccc(-c2ccccc2-c2nnn[nH]2)cc1` [irbesartan], the phenotypically active is 0 (inactive).
For `CC(=O)Oc1ccccc1C(=O)O` [aspirin], the phenotypically active is 0 (inactive).
The same measure, in the same setting: in the case of `CC(C(=O)O)c1ccc(C(=O)c2cccs2)cc1` (stereo not drawn) [suprofen] it was 0 (inactive).
On the same count and under the same terms, the figure for `FC(F)OC(F)C(F)(F)F` (stereo not drawn) [desflurane] is 0 (inactive); for `CC(C)NCC(O)c1ccc(NS(C)(=O)=O)cc1` (stereo not drawn) [sotalol] it is 0 (inactive).
The same measure, in the same setting: in the case of `COc1ccc(C(C)=O)c(O)c1` [2'-Hydroxy-4'-Methoxyacetophenone] it was 0 (inactive); in that of `CC(=O)[C@H]1CC[C@H]2[C@@H]3CCC4=CC(=O)CC[C@]4(C)[C@H]3CC[C@]12C` [progesterone], 0 (inactive).

The test system of a further assay is WPMY1-ACTB-RAB5A. Described as above. The settings on record: treatment time: 24 h. In short, it runs like this:
as §1
In the case of `CN1C(=O)CC(C)(c2ccccc2)C1=O` (stereo not drawn) [methsuximide], the phenotypically active was 0 (inactive).
Still for that read-out and setting: the figure for `O=C(NCCO)c1cc(C(=O)NCCO)cc(C(=O)NCCO)c1` is 0 (inactive).
Turning to `CO[C@H]1C=CO[C@@]2(C)Oc3c(C)c(O)c4c(O)c(c5c(nc6cc(C)ccn65)c4c3C2=O)NC(=O)C(C)=CC=C[C@H](C)[C@H](O)[C@@H](C)[C@@H](O)[C@@H](C)[C@H](OC(C)=O)[C@@H]1C` [Rifaximin], the phenotypically active is 0 (inactive).
Still for that read-out and setting: the figure for `N#Cc1ccc(C(c2ccc(C#N)cc2)n2cncn2)cc1` [Letrozole] is 0 (inactive); for `NC(=O)c1cccc(-c2cccc(OC(=O)NC3CCCCC3)c2)c1` it is 0 (inactive).
Turning to `O=C(Nc1cccnc1)c1cc(-c2ccnc(F)c2)ccc1OCc1ccccc1`, the phenotypically active was 0 (inactive).
Still for that read-out and setting: the figure for `O=C(O)CCCC[C@@H]1SC[C@@H]2NC(=O)N[C@@H]21` [Biotin] is 0 (inactive); for `NS(=O)(=O)c1cc2c(cc1Cl)NC(C(Cl)Cl)NS2(=O)=O` (stereo not drawn) [trichlormethiazide] it is 0 (inactive); for `CCn1c(=O)c2cc(C(N)=O)c(N)nc2n(C2CC2)c1=O` it is 0 (inactive).
The same measure, in the same setting: in the case of `CCCSc1nc2c(c(=O)n1-c1ccccc1)SCC2` it was 0 (inactive).
Turning to `COc1cc(C#N)ccc1S(=O)(=O)Nc1ccc2c(c1)cc(C)c(=O)n2C`, the phenotypically active is 0 (inactive).
With `CC(C)(C)NC[C@H](O)COc1nsnc1N1CCOCC1` [timolol], the phenotypically active is 0 (inactive).
As to `CC[N+](CC)(CC)CCC(O)(c1ccccc1)C1CCCCC1` (stereo not drawn) [tridihexethyl], the phenotypically active is 0 (inactive).
Regarding `COC(=O)C1=CO[C@@H](O[C@@H]2O[C@H](CO)[C@@H](O)[C@H](O)[C@H]2O)[C@H]2[C@@H]1C(=O)C[C@@H]2C` [Verbenaline], the phenotypically active is 0 (inactive).
Regarding `Nc1ncnc2c1ncn2[C@H]1O[C@@H](C(=O)N2CCN(CC(=O)Nc3cccc4c3CNC4=O)CC2)[C@H](O)[C@@H]1O`, the phenotypically active was 0 (inactive).
As for `COc1ccc2cc(CCC(C)=O)ccc2c1` [nabumetone], the phenotypically active was 0 (inactive).
Regarding `CC(C)c1ccc2oc3nc(N)c(C(=O)O)cc3c(=O)c2c1` [Amlexanox], the phenotypically active is 0 (inactive).
Consider `O=C(/C=C/N1C[C@H]2C[C@@H]1CN2c1ccccn1)c1ccccc1O`, for which the phenotypically active is 0 (inactive).
Still for that read-out and setting: the figure for `C#CCN(C)Cc1ccccc1` [pargyline] is 0 (inactive); for `Cc1nc2c(O)cccc2c(=O)[nH]1` it is 0 (inactive); for `CC(C)Cn1c(=O)n(C)c(=O)c2[nH]cnc21` it is 0 (inactive).
Same read-out and setting: in the case of `COc1ccccc1OCC(O)CN1CCN(CC(=O)Nc2c(C)cccc2C)CC1` (stereo not drawn) [ranolazine] it was 0 (inactive); in that of `COC(=O)c1c(C)cc(OC(=O)c2c(C)cc(O)c(C=O)c2O)c(C)c1O` [Atranorin], 0 (inactive).
The same measure, in the same setting: in the case of `CC(C)NCCCC1(C(N)=O)c2ccccc2-c2ccccc21` [indecainide] it was 0 (inactive).
For the compound `O=C1c2ccccc2C(Cc2ccncc2)(Cc2ccncc2)c2ccccc21`, the phenotypically active was 0 (inactive).
On the same count and under the same terms, in the case of `CC1=NN(c2ccc(C(=O)O)cc2)C(=O)/C1=C\c1ccc(-c2cc(C)c(C)cc2[N+](=O)[O-])o1` it was 0 (inactive).
For the compound `CCCC(=O)Nc1ncnc2c1ncn2[C@@H]1O[C@@H]2COP(=O)(O)O[C@H]2[C@H]1OC(=O)CCC` [Dibutyryl-cAMP, sodium salt], the phenotypically active is 0 (inactive).
On the same count and under the same terms, the figure for `CCO[C@@H](Cc1ccc(OCCc2ccc(OS(C)(=O)=O)cc2)cc1)C(=O)O` [Tesaglitazar] is 0 (inactive); for `O=c1[nH]cnc2ccccc12` it is 0 (inactive); for `S=P(N1CC1)(N1CC1)N1CC1` [thiotepa] it is 0 (inactive).
For `C[C@](N)(Cc1ccc(O)c(O)c1)C(=O)O` [methyldopa], the phenotypically active is 0 (inactive).
Same read-out and setting: in the case of `CC1CCC(C(C)C)C(O)C1` [L-menthol] it was 0 (inactive).
`CCCCC1=NC2(CCCC2)C(=O)N1Cc1ccc(-c2ccccc2-c2nnn[nH]2)cc1` [irbesartan]: the phenotypically active is 0 (inactive).
Turning to `CC(=O)Oc1ccccc1C(=O)O` [aspirin], the phenotypically active was 0 (inactive).
The same measure, in the same setting: the figure for `CC(C(=O)O)c1ccc(C(=O)c2cccs2)cc1` (stereo not drawn) [suprofen] is 0 (inactive); for `FC(F)OC(F)C(F)(F)F` (stereo not drawn) [desflurane] it is 0 (inactive).
Same read-out and setting: in the case of `CC(C)NCC(O)c1ccc(NS(C)(=O)=O)cc1` (stereo not drawn) [sotalol] it was 0 (inactive).
Take `COc1ccc(C(C)=O)c(O)c1` [2'-Hydroxy-4'-Methoxyacetophenone]: the phenotypically active is 0 (inactive).
Still for that read-out and setting: in the case of `CC(=O)[C@H]1CC[C@H]2[C@@H]3CCC4=CC(=O)CC[C@]4(C)[C@H]3CC[C@]12C` [progesterone] it was 0 (inactive).
